Measured values from PubChem BioAssay (NCI).
This is part of a sample that, as a whole, favours compounds with a hit. Of some 79,000 tested, about 15% had one in any assay. No stated cut-off is given here; in the data, active means growth inhibition above about 70%; inactive means the rest.

How the values were obtained:
[1] = NCI Yeast Anticancer Drug Screen. Data for the rad50 strain (AID 155);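 further: 0% = growth of vehicle-only cultures of the same strain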; conditions: S. cerevisiae rad50 strain growth inhibition; at 50.0 µM; active compounds read high
Method in brief: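 Yeast carrying a defined DNA repair defect were exposed to test compounds, and growth was compared with vehicle-treated controls to give percent inhibition.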

[2] = NCI Yeast Anticancer Drug Screen. Data for the mec2-1 strain (AID 157); conditions: S. cerevisiae mec2-1 strain, at 50.0 µM, active compounds read high
Method in brief: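 Growth inhibition is read against vehicle-treated controls after compound exposure of the mec2-1 yeast strain, which is defective in DNA damage repair or cell cycle control.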

[3] = NCI Yeast Anticancer Drug Screen. Data for the sgs1 mgt1 strain (AID 161);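 further: 0% = growth of cultures given vehicle only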; conditions: S. cerevisiae sgs1 mgt1 strain, at 50.0 µM, active compounds read high
Method in brief: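 Compounds are added to genetically altered yeast, and growth is compared with cultures given vehicle alone to give percent inhibition.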

[4] = NCI Yeast Anticancer Drug Screen. Data for the cln2 rad14 strain (AID 165);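 further: 0% = growth equal to vehicle treated cultures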; conditions: S. cerevisiae cln2 rad14 strain, at 50.0 µM, active compounds read high
Method in brief: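 Growth inhibition, relative to vehicle-treated controls, is the read-out. The test organism is a yeast strain with defined genetic alterations, cln2 rad14.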

[5] = NCI Yeast Anticancer Drug Screen. Data for the bub3 strain (AID 167); conditions: S. cerevisiae bub3 mutant strain, at 50.0 µM, active compounds read high
Method in brief: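 Compounds were applied to a genetically altered yeast strain carrying a cell-cycle control defect. Growth inhibition was scored against vehicle-treated controls.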

[6] = NCI Yeast Anticancer Drug Screen. Data for the mlh1 rad18 strain (AID 175); conditions: S. cerevisiae mlh1 rad18 strain growth inhibition; at 50.0 µM; active compounds read high
Method in brief: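 Cells of a genetically altered yeast strain, deficient in DNA damage repair, were treated with compound. Their growth was then compared with that of vehicle-treated cultures to give inhibition.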

Measured: growth inhibition

FC(F)(F)C(F)(F)C(F)(F)c1n[nH]c(C(F)(F)C(F)(F)C(F)(F)F)n1
inactive: [1] 12.8% | [2] 15.1% | [3] 33.4% | [4] 2.95% | [5] 18.5% | [6] -0.1%

C[n+]1cccc2cc([N+](=O)[O-])ccc21
inactive: [1] -21.6% | [2] -6.8% | [3] 4.35% | [4] -77.7% | [5] 3.9% | [6] -13.3%

CCOC(=O)C1C2CCCC(=O)C21 (stereo not given)
inactive: [1] 9% | [2] -4.5% | [3] 3.9% | [4] -56.8% | [5] 12.1% | [6] 3.3%

COCCNC(=O)C(C)O (stereo not given)
inactive: [1] 1.7% | [2] 3.95% | [3] -4.9% | [4] 19.2% | [5] 17.1% | [6] 6.15%

O=C(O)/C=C/n1c2ccccc2c(=O)c2ccccc21
inactive: [1] -10.1% | [2] -13.8% | [3] -20.9% | [4] 8.9% | [5] -7.7% | [6] -15%

CC(=O)Nc1cccc(Cc2ccccc2)c1
inactive: [1] 14.3% | [2] -14.4% | [3] 1.05% | [4] -67.2% | [5] -6.3% | [6] -4.6%

Cc1ccc(CCCC(=O)O)cc1C
inactive: [1] -21.6% | [2] 2.65% | [3] -7.05% | [4] 10.6% | [5] -44.2% | [6] -13.8%

Cc1ccc2c(c1)C(C)CC2(C)C (stereo not given)
inactive: [1] 1.8% | [2] -6.55% | [3] -4.6% | [4] 3.65% | [5] 8.95% | [6] 2.15%

NNC(=O)c1ccc(Cl)c(Cl)c1
inactive: [1] -1.1% | [2] -13.3% | [3] -0.9% | [4] 2.85% | [5] -16.3% | [6] -23.8%

O=C(O)C1(CC(CCCN2CCCCC2)c2ccccc2)CCCC1 (stereo not given)
inactive: [1] -40% | [2] -9.65% | [3] -4.1% | [4] 6.4% | [5] -15.4% | [6] -36.3%

CC1(C)c2ccccc2-c2nc3ccccc3nc2C1O (stereo not given)
inactive: [1] 4.65% | [2] 18.8% | [3] -8% | [4] -14% | [5] 1.95% | [6] -9.7%

CCOC(=O)c1cnc(=S)n(CCC(C)C)c1N
inactive: [1] -11.2% | [2] 8.25% | [3] 12.7% | [4] -40.5% | [5] 2.9% | [6] 4.95%

Cc1cc(=O)[nH]c(-n2[nH]c(C)c(CCO)c2=O)n1
inactive: [1] -13.3% | [2] -17.2% | [3] 14.8% | [4] 19.9% | [5] -5.9% | [6] 18.4%

CC(=O)c1c(N)n(C)c(=O)n(C)c1=O
inactive: [1] 36% | [2] 2.9% | [3] 3.55% | [4] -47.1% | [5] -14.6% | [6] 17.4%

O=C(CCC(=O)C1Cc2ccccc2C1=O)Nc1cccc(C(F)(F)F)c1 (stereo not given)
inactive: [1] -38.8% | [2] -42% | [3] -18.8% | [4] -1.5% | [5] -22.9% | [6] -30.7%

Nc1ncc([N+](=O)[O-])c(N)n1
inactive: [1] 2.75% | [2] 5.45% | [3] 7.75% | [4] 0.7% | [5] -13.8% | [6] 15.9%

Oc1cc(-c2ccc(Cl)cc2)cn2c1nc1ccccc12
inactive: [1] -13.3% | [2] -23.8% | [3] -38.5% | [4] -24.1% | [5] -5.75% | [6] -50%

CCCCC(=O)CCC(=O)O
inactive: [1] 9.7% | [2] 11.6% | [3] 4.95% | [4] 13.8% | [5] 9.7% | [6] 12.7%

CC(C)CCOC(=O)c1ccccc1Cl
inactive: [1] 17.7% | [2] 18.5% | [3] 11.1% | [4] 12.4% | [5] 0.15% | [6] -14.6%

c1nnco1
inactive: [1] -4.2% | [2] 0.75% | [3] -2.5% | [4] 5.5% | [5] 6.85% | [6] -18.2%
